Screening data as filed in PubChem.
HDAC3 inh – human HDAC3 inhibition | O15379 | recombinant HDAC3, fluorogenic peptide/trypsin coupled, fluorescence | 320,000 compounds, 0.15% hits | inhibition, % at 8.3 µM; in the data active = inhibition above about 26%, passing the limit was not always enough; inconclusive = no clear call, values can overlap the other calls
Target sequence (O15379 whole entry, looked up): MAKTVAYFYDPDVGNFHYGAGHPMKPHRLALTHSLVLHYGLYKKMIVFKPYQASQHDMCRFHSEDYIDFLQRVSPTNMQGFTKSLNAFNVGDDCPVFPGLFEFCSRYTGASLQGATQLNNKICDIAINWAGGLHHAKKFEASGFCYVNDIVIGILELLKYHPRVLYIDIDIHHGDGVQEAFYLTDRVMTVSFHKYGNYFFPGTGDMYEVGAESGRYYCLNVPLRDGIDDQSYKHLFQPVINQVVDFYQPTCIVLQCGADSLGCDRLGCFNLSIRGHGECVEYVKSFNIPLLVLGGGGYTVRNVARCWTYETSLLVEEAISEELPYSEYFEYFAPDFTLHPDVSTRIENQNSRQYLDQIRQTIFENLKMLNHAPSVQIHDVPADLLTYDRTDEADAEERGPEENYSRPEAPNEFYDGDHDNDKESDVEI
Efflux pump inh – antifungal efflux pump inhibition, Nile Red retention. S. cerevisiae Candida pump triplex. inhibition, % at 10 µM. AID 485275. 330,000 compounds, 0.44% hits;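 active = plate passing quality check with inhibition over a set limit, or well fluorescence over plate mean plus 4 SD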;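 also: Nile Red retained in pooled yeast measured as flow cytometry median fluorescence; higher means more Nile Red kept so more efflux inhibition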
Rtt109 HAT inh – blocks Candida albicans Rtt109/Vps75 acetyltransferase activity | Q5AAJ8 | inhibition, % at 34.9 µM | 330,000 compounds, 0.16% hits | purified Rtt109/Vps75, ThioGlo CoA-SH fluorescence, 4 h | AID 540336;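 active = inhibition of at least 50% in every replicate; inconclusive = best replicate reaches 50% inhibition but some replicates fall short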
GRK2 aptamer HTS – blocks RNA aptamer binding to human GRK2; bead flow cytometry, FAM-aptamer displacement from GRK2; inhibition of aptamer binding, % at 10 µM; 330,000 compounds, 0.59% hits; AID 488847;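 active = inhibition of aptamer binding above 40%, roughly 3 SD of noise, on plates passing a quality check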;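 also: median bead fluorescence of bound FAM aptamer so fluorescent compounds give negative values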
ALR inh – blocks human ALR sulfhydryl oxidase activity. purified ALR, DTT oxidation, H2O2 HRP-luminol luminescence. inhibition, % (test concentration not listed). 290,000 compounds, 3.8% hits;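 active = mean replicate inhibition above about 79%, with every replicate also reaching it, limit read from the data; inconclusive = only one of the two criteria met; inactive = mean below limit and not every replicate reaching it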
Rce1 inh – inhibitors of yeast Ras-converting enzyme. calls only. AID 2563. 290,000 compounds, 0.27% hits. Q03530. yeast membranes, quenched prenylated peptide cleavage fluorescence;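 active = fall in fluorescence gain of 50% or more versus controls, with final raw signal at or below 3038400; inconclusive = same 50% fall but final raw signal above 3038400; inactive = fall in fluorescence gain under 50%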
Target sequence (Q03530 whole entry, looked up): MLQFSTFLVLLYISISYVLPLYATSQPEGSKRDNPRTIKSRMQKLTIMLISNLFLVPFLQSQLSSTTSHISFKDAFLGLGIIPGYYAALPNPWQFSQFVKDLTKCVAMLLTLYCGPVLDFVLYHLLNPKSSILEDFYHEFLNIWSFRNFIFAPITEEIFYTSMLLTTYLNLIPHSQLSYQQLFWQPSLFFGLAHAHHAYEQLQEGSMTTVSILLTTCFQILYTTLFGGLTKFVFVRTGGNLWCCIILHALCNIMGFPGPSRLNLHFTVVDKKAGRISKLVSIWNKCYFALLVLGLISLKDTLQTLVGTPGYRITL
Each line names hits and unclear results; the compound was inactive in the other large screens. This is a sample that favours compounds with a hit; in the whole collection about 4.5% have one here.

COc1ccc(S(=O)(=O)N2CCN(C(=O)CCSc3ccccc3)CC2)cc1	none (no result: ALR inh, Rce1 inh)
C(=C\c1nc2ccccc2[nH]1)/c1ccccc1	ALR inh 98
S=c1[nH]nc(-c2ccc(Cl)cc2)n1-c1ccc(Cl)cc1	ALR inh 82
Cc1ccc(C2=NN=C(NC(=O)CSc3nncn3C)SC2)cc1	Rtt109 HAT inh inconclusive, ALR inh 99.5
Cc1cc2c(cc(C(=O)O)n2C)s1	ALR inh 78.8
CC[C@]1(c2ccccc2)C(=O)N(C(=O)OC)N1C(=O)OC	HDAC3 inh 44.4
Cn1cnnc1Sc1nc([N+](=O)[O-])nn1C	none
Nc1ccccc1OCCOCCOc1ccccc1N	ALR inh 97.8
Cn1c(C2CCCCC2)nc2cc(N)ccc21	ALR inh 89
COc1ccc(CNC(=O)CS(=O)(=O)Cc2nc(-c3cccc(OC)c3)oc2C)cc1	ALR inh 90.5
NNC(=O)c1ccc(COc2cccc3ccccc23)cc1	none
Cc1cccn2cc(-c3c[nH]c4ccccc34)nc12	ALR inh 98
CCC(C)(C)NC(=O)C(c1ccc(OC)cc1)N(C(=O)CCC(=O)Nc1cc(C)on1)c1ccc2c(c1)OCO2 (stereo not drawn)	none (no result: ALR inh)
COc1cccc(C(=O)NNC(=O)CCC(=O)O)c1	Rtt109 HAT inh 54.1 (no result: HDAC3 inh, ALR inh)
CCCCSc1nc(O)c(C2OC(=O)c3c2ccc(OC)c3OC)c(=O)n1C (stereo not drawn)	ALR inh inconclusive
CC(C)c1ccc(/C=C/c2ccc(=O)n(C)n2)cc1	none
CCCCOc1ccc(C(=O)NCC(=O)N(C)CC(=O)Nc2ccc(N3CCOCC3)cc2)cc1	none
CC(=O)c1c(C)[nH]c(C(=O)CSc2nc3ccc(C)cc3[nH]2)c1C	ALR inh 97.1
c1ccc(CCCNCCCn2cnc3c(OCc4ccccc4)ncnc32)cc1	none (no result: HDAC3 inh, Efflux pump inh, GRK2 aptamer HTS, ALR inh, Rce1 inh)
Nc1c(C(O)(C(F)(F)F)C(F)(F)F)cc(C(O)(C(F)(F)F)C(F)(F)F)c2ccccc12	HDAC3 inh 32.6
CC(=O)c1cccc(NC(=O)CN2C(=O)C(=O)N(Cc3ccco3)C2=O)c1	none (no result: Rce1 inh)
CCOc1ccccc1CN1CCN(C/C=C/c2ccc(OC)cc2)CC1CCO (stereo not drawn)	none
CC(=O)Nc1cccc(Cn2cccn2)c1	none (no result: HDAC3 inh, Efflux pump inh, Rtt109 HAT inh, GRK2 aptamer HTS, ALR inh)
O=C1Nc2ccc(C(F)(F)F)cc2N2CCCC12 (stereo not drawn)	none (no result: Rtt109 HAT inh, ALR inh)
COc1cccc(/C=C2\C(=O)C(=O)c3ccccc32)c1	ALR inh 100
O=C(CCCN1C(=O)c2cccc3cccc(c23)C1=O)NCc1cccs1	none
COc1c[nH]n(-c2ccccc2)c(=O)c1=O	none
O=[n+]1cc(-c2cc3ccccc3o2)n([O-])c2c1CCCC2	HDAC3 inh inconclusive, ALR inh 98.0
O=C(CSc1n[nH]c(-c2ccc(S(=O)(=O)N3CCCCC3)cc2)n1)Nc1nccs1	Rce1 inh active
O=C(c1cccs1)N1CCN=C1SCc1ccc(Cl)cc1	ALR inh inconclusive
Cc1cc(C)n(-c2ccccc2C#N)n1	none
O=C(CCl)NC(=O)NC12CC3CC(CC(C3)C1)C2	ALR inh 86
Cc1cc(NC(=O)CSCC(=O)OCC(=O)c2cccc(Br)c2)no1	none (no result: Rce1 inh)
CCN(CC)c1ccc(/C=N/NC(=S)NCc2ccco2)cc1	ALR inh 99
COc1ccc(CNc2ccc(C)c(C)c2)c(OC)c1OC	none (no result: Rce1 inh)
O=S1(=O)c2ccc(Br)cc2N2CCC[C@@H]2CN1Cc1ccccc1	none (no result: HDAC3 inh, ALR inh, Rce1 inh)
O=C(O)CC1=C(Nc2ccccc2)C(=O)N(c2ccccc2)C1c1ccc(Br)cc1 (stereo not drawn)	none (no result: HDAC3 inh)
Nc1nc(-c2ccc3c(c2)OCCO3)cs1	ALR inh 98.6
COc1ccc2[nH]cc(CCNC(=O)COc3cc(C)cc4oc(=O)cc(C)c34)c2c1	HDAC3 inh inconclusive (no result: Rce1 inh)
Cc1ccnc(NS(=O)(=O)c2ccc(NC(=O)CCc3ccccc3)cc2)n1	none
O=C(CC1SC(N2CCOCC2)=NC1=O)Nc1ccc(Cl)c(C(F)(F)F)c1 (stereo not drawn)	none (no result: ALR inh, Rce1 inh)
CCCN(CC(=O)Nc1ccccc1OC)C(=O)CSC(=S)N1CCCC1	none (no result: Rce1 inh)
Cc1cn2c(=O)c(C(=O)N3CCN(c4ccccc4)CC3)cnc2s1	none
COC(=O)/C=C/C(=O)N1CCN(c2ccccc2C)CC1	ALR inh 98.3
CCCNC(=O)NNC(=O)c1ccc(F)cc1	none
COc1cccc(N2CCN(c3nc(C)cc(C)c3C#N)CC2)c1	ALR inh 86
Cc1ccc(C(=O)n2nnc3ccccc32)cc1	HDAC3 inh 97 (no result: Rtt109 HAT inh)
CCN(CC)c1ccc(Nc2nc(N3CCOCC3)c3ccccc3n2)cc1	ALR inh 99
COc1ccc(N2CCN(c3ccc(NC(=O)NN)cc3)CC2)cc1	none
Oc1ccccc1CNc1cnc2ccccc2c1	Rtt109 HAT inh 57, ALR inh 86
CN1C=CC=C/C1=C1\SC(=S)N(C2CCCCC2)C1=O	ALR inh 98.9
S=C(N/N=C/c1ccco1)NC1CC2CCC1C2 (stereo not drawn)	ALR inh 97.9
O=C(CSCc1ccc(Cl)cc1Cl)Nc1ccc(O)cc1C(=O)O	ALR inh 98.5
COc1ccc(NC2CCCN(C(=O)CCc3ccccc3F)C2)cc1 (stereo not drawn)	ALR inh 100
Cc1c(NC(=O)CSCc2ccc(Cl)cc2Cl)cccc1C(=O)O	ALR inh 98.2
COc1ccc(Nc2c3c(nc4ccccc24)CCCC3)cc1OC	ALR inh 98.8
CCn1c(-c2csc3c2CCCC3)n[nH]c1=S	ALR inh 90.9
CCN(CC)CCN(C(=O)c1ccc(S(=O)(=O)N2CCCCC2)cc1)c1nc2cc3c(cc2s1)OCO3	none
CCOC(=O)C1CCN(c2c(NCCCN(CC)c3ccccc3)c(=O)c2=O)CC1	ALR inh 90
Fc1ccc(-n2c(-c3cc(C4CC4)[nH]n3)n[nH]c2=S)cc1Cl	ALR inh inconclusive
CN(C(=O)COC(=O)/C=C/c1ccc(Cl)c(Cl)c1)c1c(N)n(Cc2ccccc2)c(=O)[nH]c1=O	none (no result: ALR inh)
Cc1cc(-c2ccccc2)n2nc(C)c(C#N)c2n1	Rce1 inh active
O=C(CSc1nc(=O)n(CCCN2CCOCC2)c2c1CCCC2)Nc1cccc(Cl)c1	HDAC3 inh inconclusive, ALR inh 98.6 (no result: Rtt109 HAT inh)
S=c1[nH]nc(-c2ccco2)n1/N=C/c1ccccn1	ALR inh 98.3 (no result: Rtt109 HAT inh)
OC1COCOC1C(O)C1OCOCC1O (stereo not drawn)	none (no result: HDAC3 inh, Efflux pump inh, GRK2 aptamer HTS, ALR inh, Rce1 inh)
c1ccc(-c2nc(CSc3nnnn3-c3ccccc3)cs2)cc1	none
O=C1OCC(CO)(CO)N=C1NNc1ccccc1[N+](=O)[O-]	ALR inh 99
Cc1ccccc1CNC(=O)c1ccccc1NS(C)(=O)=O	none
CSc1ccc(CN(C)CC(=O)Nc2ccc(NC(C)=O)cc2)cc1	none
O=C(Cc1cccc(NC(=O)C2CCN(C(=O)CCc3ccccc3)CC2)c1)Nc1cccc(C(=O)N2CCCCC2)c1	none (no result: HDAC3 inh, Efflux pump inh, GRK2 aptamer HTS, ALR inh, Rce1 inh)
O=C(O)c1cccc(NS(=O)(=O)/C=C/c2ccccc2)c1	none
O=C(Nc1ccccc1C(=O)O)c1ccc(Br)c(S(=O)(=O)NCc2ccccc2)c1	none
Cc1ccc(-c2csc(N=C(N)N)n2)cc1	ALR inh 99.0
CCCCCCCCCCCCCCCC(=O)OC(CC(=O)O)C[N+](C)(C)C (stereo not drawn)	Rtt109 HAT inh inconclusive (no result: HDAC3 inh, ALR inh, Rce1 inh)
O=C(COC(=O)c1ccc(S(=O)(=O)N2CCCC2)cc1)NCc1ccccc1	Rce1 inh active
O=[N+]([O-])c1ccc2c(c1)nnn2-c1ccccc1	none
